Compounds without any hit were thinned out: in the full panel of roughly 83,000, 20% have a hit.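 96-well plates, one dose, 48 hours. Percent growth reported; active if below 10.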 Values without a mark were called inactive. Calls of active or inactive are those of the source.

In the test the test system is EKVX NSCLC. Put plainly: NCI-60 one-dose screen, 48 h (100 = growth as untreated, 0 = no growth, -100 = all killed). As to conditions: 10 µM unless noted.
Take `COc1ccc(-c2cc(Cc3cccs3)c(=O)n(Cn3cncn3)n2)cc1`: the growth was 103%.
The same measure for `CC1=CSC2=NCCN12`: 103%; for `Cc1ccc(NC(=O)Nc2ccc(-c3cccnc3)cc2N2CCC(CO)CC2)cc1`: 55.5%; for `COc1ccc2c(c1)C(=O)c1c-2c(OCCCN(C)C)nc2cc(Br)ccc12`: 61.8%.
As for `CCC(CC)NCCCCCNc1cc(OC)cc2cccnc12`, the figure is 104%; as for `COc1cc(C2C=C(c3ccc(C)cc3)Nc3nc(SC)[nH]c(=O)c32)ccc1Oc1ccnc2cc(Cl)ccc12` (configuration not stated), 77%.
The same measure for `O=c1[nH]c(=O)n(C2CC(O)C(CO)O2)cc1C(F)(F)F` (configuration not stated): 86.6%; for `Nc1nc(Cl)c2[nH]cnc2n1`: 99.5%.
For `OC(CCC(O)(c1ccccc1)c1ccccc1)(c1ccccc1)c1ccccc1`, the growth is 58.8%.
On to `C[C@]12C[C@H](O)[C@H]3[C@@H](CCC4=CC(=O)CC[C@@]43C)[C@@H]1CC[C@@H]2C(=O)CO`, for which the growth was 80.7%.
Regarding `COC(=O)[C@]12CC[C@@H](C)[C@H](C)[C@@H]1C1=CC[C@@H]3[C@@]4(C)C=C(O)C(=O)[C@@]5(C)COC(=C54)C[C@@]3(C)[C@]1(C)CC2`, the growth was -56.7% (active).
With `C=C(C)[C@@H]1C/C=C(/C=O)CC[C@@H]2O[C@@]2(C)CC/C=C(\C)CC1`, the growth was 69.8%.
In the case of `CCCOc1ccc2c(c1)CC[C@@H]1[C@@H]2CC[C@@]2(C)[C@H]1CC[C@]2(C)O`, the growth is 80%.
The same measure for `C/C(=N\N1CC(=O)NC1=O)c1ccc([N+](=O)[O-])o1`: 90.8%; for `CCC1=C(c2ccc(OC)cc2)C(C)(C)Oc2cc(O)c(CN3CCCC3)cc21`: 85.2%.
The same measure for `COc1ccc(Cn2cc3c(c2-c2ccccc2)CCc2cncnc2-3)cc1`: 48.4%; for `CCC(CCC(C)C1CCC2C3CC=C4CC(O)CCC4(C)C3CCC12C)C(C)C` (configuration not stated) (tested in a mixture with another compound): 115%; for `COc1cc(OC)c2sc(-c3ccc(-n4cncc4-c4ccc(N)cc4)cc3)nc2c1`: 70.3%.
The same measure for `CCn1c2c(c3ccccc31)SC1c3cccn3CCN1C2=S` (configuration not stated): 107%; for `COc1ccc(CCN2CCCN3C2=Nc2ccccc2S3(=O)=O)cc1`: 45%.
For the compound `O=C(Nc1ncc([N+](=O)[O-])s1)c1cccc([N+](=O)[O-])c1`, the growth was 37.9%.
The same measure for `N#Cc1cnc2cc(OC[C@H](O)CO)c(NC(=O)CC3CSSC3)cc2c1Nc1ccc(OCc2cccc(F)c2)c(Cl)c1`: -69.9% (active); for `O=C(CSCC(=O)N/N=C/c1ccccc1O)N/N=C\c1ccccc1O`: 44.8%.
As for `CC(C)(C)c1ccc(S(=O)(=O)O)s1`, the figure is 92.7%.
The same measure for `CSC1=Nc2c(c(C)c(-c3ccccc3)n2CCCN2CCCCC2)C2=NC(=O)C[C@H](C)N12`: 41.9%.
Consider `CC(=O)Oc1ccc(C23c4ccccc4C2(OC(C)=O)c2cc(OC(C)=O)ccc23)cc1` (configuration not stated), for which the growth is 69.4%.
As for `COc1ccc2c(c1)C(=O)c1c-2c(OCCN(C)C)nc2cc(OC)ccc12`, the figure is 20.6%; as for `O=C1NCN(CCO)CN1`, 98.9%; as for `CC(=O)NCCSC(=O)C(=O)SCCNC(C)=O`, 101%.
As for `CCc1[nH]nc(-c2ccc(OC)cc2)c1-c1ccccc1OCCN(CC)CC`, the growth was 94.5%.
Regarding `Cc1cc(NC(=O)Nc2cccc3ccccc23)no1`, the growth is 102%.
Take `NC(=O)c1ccccc1NC(=O)c1ccccc1Cl`: the growth is 103%.
On to `CCCCCCCC/C=C\CCCCCCCCOc1ccccc1CC(=O)NCC[N+]1(C)CCCC1`, for which the growth is 93%.
The same measure for `c1ccc(-n2nnnc2-c2cccc3ccccc23)cc1`: 54.1%.
Turning to `O=C1c2ccccc2C(=O)c2c1cccc2-n1nnc2ccccc21`, the growth was 112%.
As for `CCC(O)C(C)(C)C` (configuration not stated), the figure is 99%.
As for `Clc1ccc([C@@H]2C[C@@H]3Cc4cc(Br)c5ccccc5c4N2O3)c(Cl)c1`, the growth is 108%.

The values above are taken from PubChem BioAssay (NCI).
